# Earlier results as cited in PubChem BioAssay AID977608.
# The campaign covered roughly 4,300 compounds. About 4,300 (100%) were called active. No cut-off is given here; in the data, nearly all actives have IC50 up to about 1400 µM. So high a share suggests a set chosen from earlier hits. The list shows a part of the results. Square brackets hold non-standard residues; d marks the D form. Residues, ends and D or L forms follow the SMILES beside them. Peptide text beside a SMILES is read from it. * marks the point of attachment. Orn(CH(NH2)2) = NC(N)NCCC[C@H](N)C(=O)O; Propionyl = CCC(=O)*
# Assay: protein-ligand inhibition affinities from structures – PDB-derived complexes (AID 977608)
compound,measurement,setting,value
COc1c(C(C)(C)C)cc(C2=CCC=NC2=O)c2ncc(N3CC[C@H](CNS(C)(=O)=O)C3)cc12,IC50,"literature IC50, protein: Hepatitis C Virus polymerase NS5B genotype 1b (BK), PDB entry 4mib",0.0002 µM (active)
COc1cc(-c2ccc3c(c2)OCCN3C)cc(C)c1O,IC50,"literature IC50, protein: Serine/threonine-protein kinase/endoribonuclease IRE1-alpha, PDB entry 4pl4",5.4 µM (active)
COc1cc(-c2ccc(N3CCOCC3)cc2)cc(C)c1O,IC50,"literature IC50, protein: IRE1-alpha, PDB entry 4pl5",11 µM (active)
CN1CCC(C=N)(NC(=O)[C@H](CC2CCCCC2)NC(=O)N2CCOCC2)CC1,IC50,"literature IC50, protein: human Cathepsin S, PDB entry 2r9m",0.0015 µM (active)
CN(C)CCNC1CCN2NC=C(c3cn[nH]c3)C2N1 (stereo not given),IC50,"literature IC50, protein: Serine/threonine-protein kinase pim-1, PDB entry 4mbi",0.007 µM (active)
Cc1ccc(C(=O)Nc2ccc(S(O)(O)O)c3cccc(S(O)(O)O)c23)cc1NC(=O)c1cccc([N+](=O)[O-])c1,IC50,"literature IC50, protein: mNV-RdRp, PDB entry 4nru",0.115 µM (active)
CCCCCCCC(=O)O[C@@H]1[C@@H](OC(=O)[C@H](C)CC)[C@@H](C)[C@@H]2[C@H]1[C@@](C)(OC(C)=O)C[C@H](OC(=O)CCC)[C@@]1(O)[C@H]2O[C@@H](O)[C@@]1(C)O,IC50,"literature IC50, protein: Sarcoplasmic/endoplasmic reticulum calcium ATPase 1 (SERCA1a), PDB entry 3n5k",0.0002 µM (active)
O=C(Nc1cnn(-c2cccc(C(=O)Nc3cnn([C@H]4CCNC4)c3)c2)c1)Nc1ccccc1Cl,IC50,"literature IC50, protein: Mitogen-activated protein kinase 10 JNK3, PDB entry 4whz",0.001 µM (active)
Cc1nc2ccccc2[n+]([O-])c1C,IC50,"literature IC50, protein: Peroxiredoxin-1, PDB entry 4kw6",374 µM (active)
CC(C)C[C@@H]1NC(=O)c2c1c1c3ccccc3n(CCCCN)c1c1[nH]c3ccccc3c21,IC50,"literature IC50, protein: Proto-oncogene tyrosine-protein kinase Src, PDB entry 4mcv",0.0013 µM (active)
O=C[N+](=O)CCC[P+](O)(O)O,IC50,"literature IC50, protein: E. coli 1-deoxy-D-xylulose 5-phosphate reductoisomerase (DXR), PDB entry 1onp",0.03 µM (active)
same,IC50,"literature IC50, protein: Oxidoreductase, PDB entry 3upy",2.39 µM (active)
NC(=O)C[C@@H]1NC(=O)C2(CCCCC2)NC(=O)C[C@@H](c2ccc(C[P+](O)(O)O)cc2)/C=C/C[C@@H](Cc2cccc3ccccc23)CNC1=O,IC50,"literature IC50, protein: growth factor receptor binding protein SH2 domain, PDB entry 1x0n",0.02 µM (active)
CC(C)C1=CC2=C(C(O)C1=O)[C@@]1(C)CCCC(C)(C)[C@@H]1C(=O)C2 (stereo not given in full),IC50,"literature IC50, protein: Farnesyl pyrophosphate synthase HsFPPS-5, PDB entry 4p0v",1.2 µM (active)
O=C(c1csc(-c2ccsc2)n1)n1ccc2ccccc21,IC50,"literature IC50, protein: 3-OXOACYL-[ACYL-CARRIER-PROTEIN] REDUCTASE FABG, PDB entry 4bo6",0.18 µM (active)
H-SDFEEFSLDDIEQ-OH,IC50,"literature IC50, protein: ?-thrombin, PDB entry 1thr",4.2 µM (active)
CC[C@H](C)[C@H](NC(=O)[C@H](Cc1ccccc1)NC(=O)[C@H](Cc1ccc(O)cc1)NC(=O)[C@H](CCC(=O)O)NC(=O)[C@@H](N)CCCCN)C(=O)O (tested in a mixture with another compound) (H-KEYFI-OH),IC50,"literature IC50, protein: HLA class I histocompatibility antigen, A-2 alpha chain HLA-A*0201, PDB entry 4u6x",0.414 µM (active)
H-ETFEHWWSQLLS-OH,IC50,"literature IC50, protein: E3 ubiquitin-protein ligase Mdm2, PDB entry 3jzs",0.008 µM (active)
same,IC50,"literature IC50, protein: Human Protein Mdm4, PDB entry 3jzq",0.11 µM (active)
H-LTFEHWWAQLTS-OH,IC50,"literature IC50, protein: E3 ubiquitin-protein ligase Mdm2, PDB entry 3jzr",0.036 µM (active)
same,IC50,"literature IC50, protein: Human Protein Mdm4, PDB entry 3jzp",0.25 µM (active)
C#Cc1csc2c1NC(NC1CCCC1)=[N+](CC)C2O (stereo not given),IC50,"literature IC50, protein: High affinity cAMP-specific 3',5'-cyclic phosphodiesterase 7A PDE7A, PDB entry 4pm0",0.045 µM (active)
N#Cc1ccc(-c2ccc(OCC(=O)O)cc2CN2CCN(c3ccccn3)CC2)cc1,IC50,"literature IC50, protein: PANTOTHENATE KINASE, PDB entry 4bfy",0.12 µM (active)
CCc1c(N2CCOCC2=O)cccc1S(=O)(=O)N[C@@H](Cc1cc(-c2ccc(Cl)s2)on1)C(=O)N1CCC(OC)CC1,IC50,"literature IC50, protein: COAGULATION FACTOR X LIGHT CHAIN & COAGULATION FACTOR X, PDB entry 4btt",0.00143 µM (active)
COCCOCCc1c(C)c2cc(OC)c(O)c(C)c2oc1=O,IC50,"literature IC50, protein: Serine/threonine-protein kinase/endoribonuclease IRE1-alpha, PDB entry 4pl3",0.29 µM (active)
Cc1cc(O)c(C(C)C)cc1N=O,IC50,"literature IC50, protein: Serine/threonine-protein kinase PLK1, PDB entry 4h71",35.6 µM (active)
Oc1ccc(-c2nc(-c3ccc(F)cc3)c(-c3ccncc3)[nH]2)cc1,IC50,"literature IC50, protein: Bromodomain-containing protein 4 BRD4-1, PDB entry 4o77",2.5 µM (active)
N#Cc1ccc(O)cc1F,IC50,"literature IC50, protein: M-phase inducer phosphatase 2 CDC25B, PDB entry 4wh7",5000 µM (active)
CC(=O)N1CCC[C@H]([C@]2(Cc3cccc(Cl)c3)C(=O)Nc3cc(Cl)ccc32)C1,IC50,"literature IC50, protein: Humanized Xenopus E3 ubiquitin-protein ligase Mdm2, PDB entry 4lwt",3.9 µM (active)
CCOc1c(I)cc(Cl)cc1CNCCCNC(=O)Nc1ccsc1,IC50,"literature IC50, protein: Trypanosoma brucei methionyl-tRNA synthetase, PDB entry 4mw7",10 µM (active)
OCc1cc(-c2cn[nH]c2-c2ccc(F)cc2)ccn1,IC50,"literature IC50, protein: Casein kinase I isoform delta, PDB entry 4kbc",0.0142 µM (active)
COc1ccccc1-n1c(-c2cc(O)ccc2C)c[n+]2c3c(=O)[nH]c(=O)n(C)c3[nH]c12,IC50,"literature IC50, protein: EPH receptor A3, PDB entry 4gk2",0.0016 µM (active)
O=C1CCN(c2cccc([N+](=O)[O-])c2)C(=O)N1,IC50,"literature IC50, protein: Bifunctional protein GlmU, PDB entry 4kpz",1950 µM (active)
CSCC[C@H](NC(=O)[C@@H]1CCCN1C(=O)CNC(=O)[C@H](CO[P+](O)(O)O)NC(=O)[C@H](Cc1ccc(O)cc1)NC(=O)[C@@H](NC(=O)[C@@H](N)CCCNC(N)N)[C@@H](C)O)C(=O)N[C@@H](CC(N)=O)C(=O)N[C@@H](CCCCN)C(=O)N[C@H](C(=O)O)C(C)C,IC50,"literature IC50, protein: HLA class I histocompatibility antigen, PDB entry 3bh9",0.117 µM (active)
CCC(=O)NCCCC[C@H](NC(=O)[C@@H]1CCCN1C(=O)[C@H](CCCNC(N)N)NC(=O)[C@@H](NC(=O)[C@H](CCSC)NC(=O)[C@H](C)NC(=O)[C@@H](NC(=O)[C@@H]1CCCN1C(=O)[C@H](CCCNC(N)N)NC(=O)[C@H](CC(C)C)NC(=O)[C@H](CCCCN)NC(C)=O)C(C)C)C(C)C)C(=O)N[C@H](C(=O)N[C@@H](CCCNC(N)N)C(=O)O)C(C)C (Ac-KL[Orn(CH(NH2)2)]PVAMV[Orn(CH(NH2)2)]PK(Propionyl)V[Orn(CH(NH2)2)]-OH),IC50,"literature IC50, protein: E3 ubiquitin-protein ligase SIAH1, PDB entry 4i7d",0.1 µM (active)
